Only some compounds are listed: those with a hit (about 3% of all), similar ones and a draw of the others.
GALK inh – qHTS Assay for Inhibitors of Human Galactokinase (GALK); P51570; Purified GALK, Kinase-Glo residual ATP luminescence; Potency, µM (doses to about 57.5 µM), most hits filed as inhibitors; actives 0.007% (n = 270,000); AID 1868, 2009
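ATP-depletion format; final 35 uM ATP, 100 uM D-galactose, 5 nM enzyme; pH 8.0 HEPES/Mg2+ buffer; 60 min RT; luminescence read 10 min after detection reagent.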
Nrf2 activator – qHTS of Nrf2 Activators; AREc32 ARE-luciferase reporter (MCF7-derived line), luminescence, 24 h; Potency, µM (highest dose often 46.1 µM), hits mostly activators; actives 0.31% (n = 410,000); AID 624171, 2012; note: nearly all actives have a fitted effect of over 65% in size
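Quantitative high-throughput format: AREc32 reporter cells, 1000 per well, received compound by pin transfer and were incubated 24 hr at 37 deg C, 5% CO2, before Steady-Glo luminescence detection.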
TrxR1 inh – qHTS Assay for Inhibitors of Mammalian Selenoprotein Thioredoxin Reductase 1 (TrxR1): qHTS; Thioredoxin reductase 1, cytoplasmic (Rattus norvegicus), O89049; recombinant rTrxR1, NADPH fluorescence consumption, selenite substrate; Potency, µM (highest dose often 114 µM), hits mostly inhibitors; actives 1% (n = 390,000); AID 588453, 2011; note: nearly all actives have a fitted effect of over 65% in size
Target sequence (O89049 whole entry, looked up): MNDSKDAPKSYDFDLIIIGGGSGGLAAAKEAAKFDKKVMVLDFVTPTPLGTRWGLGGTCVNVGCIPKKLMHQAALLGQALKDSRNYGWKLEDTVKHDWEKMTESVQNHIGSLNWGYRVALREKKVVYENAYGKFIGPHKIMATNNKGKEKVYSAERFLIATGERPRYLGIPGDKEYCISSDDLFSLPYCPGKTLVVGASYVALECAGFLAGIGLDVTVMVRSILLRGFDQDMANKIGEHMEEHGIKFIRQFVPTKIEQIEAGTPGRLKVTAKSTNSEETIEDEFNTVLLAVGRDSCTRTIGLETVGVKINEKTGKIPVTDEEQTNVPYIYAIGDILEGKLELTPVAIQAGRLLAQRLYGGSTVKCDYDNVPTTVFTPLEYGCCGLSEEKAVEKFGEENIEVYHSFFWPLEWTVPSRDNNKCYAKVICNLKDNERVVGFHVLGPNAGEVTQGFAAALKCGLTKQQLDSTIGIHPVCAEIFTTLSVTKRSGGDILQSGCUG
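Rat TrxR1 (90 nM in the dispensed reagent) was pre-reduced with 400 uM NADPH for 5 min at room temperature, then incubated with compound for 15 min. After 400 uM selenite was added, NADPH fluorescence (Ex 340/Em 450 nm) was followed for 8 min.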
TrxR1 substrate – qHTS Assay for Substrates of Mammalian Selenoprotein Thioredoxin Reductase 1 (TrxR1): qHTS; Thioredoxin reductase 1, cytoplasmic (Rattus norvegicus), O89049; purified TrxR1 substrate turnover, NADPH consumption readout; Potency, µM (doses to about 114 µM); actives 0.01% (n = 390,000); note: nearly all actives have a fitted effect of over 50% in size
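Rat TrxR1, dispensed at 90 nM, was prereduced with 400 uM NADPH (final) for 5 min at ~22 deg C, then incubated with compound 15 min before 400 uM selenite. A first-read NADPH fluorescence drop versus no-compound background flagged substrates.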
A549 tox – Nrf2 qHTS screen for inhibitors: counterscreen for cytotoxicity; A549 ARE-Fluc cells, CellTiter-Fluor viability, 18-24 h; Potency, µM (top dose mostly 46 µM), actives largely listed as inhibitors; AID 504648, 2011; actives 0.16% (n = 390,000)
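Cytotoxicity counterscreen: CellTiter-Fluor fluorescence was measured in A549 ARE_Fluc cells after 18-24 h of compound exposure in a concentration series. The subsequent BugLite luminescent read reports ARE-luciferase activity.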
Nrf2 inh – Nrf2 qHTS screen for inhibitors | A549 ARE-Fluc reporter, luciferase luminescence, 18-24 h | Potency, µM (top dose mostly 46 µM), actives largely listed as inhibitors | actives 2.1% (n = 360,000); note: nearly all actives have a fitted effect of over 60% in size
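Nrf2 function is reported as luminescence of an ARE-controlled luciferase in A549 cells. Compounds were tested at several concentrations, and a CellTiter-Fluor read on the same wells flagged cytotoxicity.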
Large screens that a line does not name were inactive. Calls come from the whole dose curve; as a rule, active = well fitted curve in the direction sought with a large enough effect; inconclusive = small, poorly fitted or top-dose-only effect, or another doubt; inactive = no such curve, though single readings can be large; an effect the other way counts as inactive or inconclusive.

CCOc1ccc(S(=O)(=O)Nc2ccc(F)cc2)c(C)c1C	Nrf2 inh 18µM
CCOc1ccccc1C(=O)Nc1c(NC)c2ccccc2oc1=O	Nrf2 activator inconclusive (no result: GALK inh)
NC(=O)CC(NC(=O)c1ccccc1)c1ccc(N2CCN(c3ccccc3)CC2)c([N+](=O)[O-])c1 (centres undefined)	Nrf2 inh inconclusive (no result: GALK inh)
O=C1COc2ccc(S(=O)(=O)CCC(=O)N3CCN(c4ccccc4)CC3)cc2N1	TrxR1 inh inconclusive
CC(=O)NC1=CC(=O)c2nonc2C1=O	TrxR1 inh inconclusive, TrxR1 substrate 7.1µM, A549 tox 7.3µM, Nrf2 inh 2.9µM (no result: GALK inh, Nrf2 activator)
COc1ccc2[nH]c3c(c2c1)CCN1C(=O)C(CC(=O)NCCC2=CCCCC2)C[C@H](C(=O)N2CCCCC2)[C@@]31CCc1ccccc1 (some centres undefined)	Nrf2 inh 18.4µM (no result: GALK inh)
CCN(CC)C(NC(=O)Cc1ccccc1)C(Cl)(Cl)Cl (centres undefined)	TrxR1 inh 7.9µM
Cc1ccc(S(=O)(=O)N2[C@@H](c3cccc(Cl)c3)C(C(=O)O)=CC[C@H]2c2ccc(Cl)cc2)cc1	none (no result: GALK inh)
CCOC(=O)c1c(C)oc2c1c(C=NCCO)c(O)c1ccccc12	A549 tox 23.1µM, Nrf2 inh 14.6µM
COc1cccc(C2CC(=O)N(c3ccc(F)cc3)C3=C2C(=O)OC3)c1OC (centres undefined)	none (no result: GALK inh)
Cc1nnsc1NC(=O)OCc1ccc(Cl)cc1Cl	Nrf2 inh inconclusive
C#CCOCCOCCOCCNc1nc(N2CCN(C(=O)[C@H](CCCCN)n3cc(C(N)[C@H](C)CC)nn3)CC2)nc(N2CCN(C(=O)[C@H](CCC(=O)O)n3cc(C(N)[C@H](C)CC)nn3)CC2)n1 (some centres undefined)	TrxR1 inh 56µM
Cc1ccc(C(=O)NC2CCN(Cc3ccccc3)CC2)cc1S(=O)(=O)N1CCOCC1	Nrf2 inh inconclusive (no result: GALK inh)
O=C(COC(=O)c1cc(-c2ccco2)nc2ccccc12)NCc1ccccc1	TrxR1 inh 45µM
Oc1c(C(c2cccs2)N2CCN(c3ccccc3)CC2)ccc2cccnc12 (centres undefined)	none (no result: Nrf2 activator, TrxR1 inh, TrxR1 substrate, A549 tox, Nrf2 inh)
CCC(=O)OCCNc1cc(Sc2nccn2C)c2nonc2c1[N+](=O)[O-]	TrxR1 inh 0.28µM, A549 tox inconclusive
Cc1ccc(NC(=O)Nc2nnc(N(C)C3CCCCC3)s2)c(Cl)c1	none (no result: GALK inh)
O=C(O)C1=CC(=C(c2ccc(O)c(C(=O)O)c2)c2ccc(O)c(C(=O)O)c2)C=CC1=O	TrxR1 inh inconclusive (no result: GALK inh, Nrf2 activator, A549 tox, Nrf2 inh)
COc1ccc(-n2c(-c3cccc(OC)c3)nc(=S)c3c2CCCC3)cc1	TrxR1 inh inconclusive, Nrf2 inh 26µM
Cc1ccccc1S(=O)(=O)NC(=O)C1(C)CCN1C(=O)CC(c1ccccc1)c1ccccc1 (centres undefined)	none (no result: GALK inh, TrxR1 inh, TrxR1 substrate, A549 tox, Nrf2 inh)
CC(=O)Nc1ccc(S(=O)(=O)Nc2ccc(Cc3ccncc3)cc2)cc1	Nrf2 inh inconclusive
O=c1[nH]c(CN2CCN(S(=O)(=O)/C=C/c3ccccc3)CC2)nc2cc(Cl)ccc12	Nrf2 inh 16µM
CC(C)Cc1nnc(NC(=O)CCC(=O)N2CCN(Cc3ccccc3)CC2)s1	none
CC(=O)c1cccc(NC(=O)N2CCCCCC2)c1	none
Cn1c(CC(=O)c2ccc(Br)cc2)[n+](C)c2ccccc21	none
CCOC(=O)c1c(C)oc2c1c(C(c1cccnc1)N1CCCCC1)c(O)c1ccccc12 (centres undefined)	TrxR1 inh 7.08µM
CCn1cnc2c(Nc3ccc(CCC(=O)N=C(N)N)cc3)nc(C#N)nc21	none (no result: GALK inh, Nrf2 activator, TrxR1 inh, TrxR1 substrate)
CN(Cc1ccccc1)c1ncnc2sccc12	Nrf2 inh 16.4µM
N#C/C(=C\c1cccs1)C(=O)c1ccccc1Cl	TrxR1 inh 13µM
COCCNC(=O)CSc1nnc(NC(=O)Nc2ccc(C)cc2)s1	none (no result: GALK inh, Nrf2 inh)
c1coc(-c2cnc3ccccc3n2)c1	Nrf2 activator 4µM (no result: GALK inh, TrxR1 inh, TrxR1 substrate, A549 tox, Nrf2 inh)
COc1ccc(-c2[nH]c(-c3ccc(F)cc3)nc2SCC(=O)NC2CCCC2)cc1	Nrf2 inh inconclusive (no result: GALK inh)
Cc1noc2ncnc(N3CCN(c4ccc(F)cc4)CC3)c12	Nrf2 inh 7.3µM
COc1ccc(/C=C/c2cc(C(=O)O)c3ccccc3n2)cc1	Nrf2 inh 6.5µM (no result: GALK inh)
O=[N+]([O-])C(/C=C(\Cl)[N+](=O)[O-])=C(N1CCCCC1)N1CCCCC1	TrxR1 inh 20µM, A549 tox 23µM
Cc1ccc(S(=O)(=O)Nc2ncnc3sc(C)c(C)c23)cc1	Nrf2 inh inconclusive (no result: GALK inh)
COc1ccc(CNC(=O)C2CCN(C(=O)c3ccc(-n4ccc5ccccc54)s3)CC2)cc1	Nrf2 inh 21µM (no result: GALK inh)
Cc1ccccc1OCC(=O)NN1C(=O)C2C3C=CC(O3)C2C1=O (centres undefined)	TrxR1 inh 32µM
Cc1ccc(-c2cc(-c3ccc(F)cc3)c(C#N)c(N)n2)o1	Nrf2 activator inconclusive, TrxR1 inh 15.8µM (no result: GALK inh)
CCOc1ccc(Nc2nn(-c3ccc(OC(F)(F)F)cc3)nc2C(C)=O)cc1	none (no result: GALK inh)
CCN1C(Br)=CCc2ccccc21	none (no result: GALK inh, Nrf2 activator, A549 tox, Nrf2 inh)
O=C(CC(Nc1ccc(Cl)cc1)C(=O)O)c1ccccc1 (centres undefined)	Nrf2 activator inconclusive, TrxR1 inh 28.2µM, Nrf2 inh inconclusive
CC(C)CCN(C(=O)c1csnn1)C(C(=O)NC1CCCC1)c1ccc(F)cc1 (centres undefined)	A549 tox 18µM, Nrf2 inh 23µM
O=C(Nc1nc(-c2ccccc2)cs1)c1cccc([N+](=O)[O-])c1	Nrf2 inh 8.2µM
COc1ccc(OC)c(NC(=O)CSc2ccc(-c3ccco3)nn2)c1	Nrf2 activator inconclusive, TrxR1 inh 4µM, Nrf2 inh inconclusive
CCOC(=O)N1CCN(c2cc(NCCO)c([N+](=O)[O-])c3nonc23)CC1	none
CN1c2cccc3cccc(c23)N(C)C1(C)C	none
Cc1oc2ccc(O)c(CN3CCN(Cc4ccccc4)CC3)c2c1C(=O)Nc1ccccc1	none (no result: GALK inh)
